Results filed as inconclusive are left out. A call without a number means that no potency is given here. The source made the active and inactive calls. Calls follow the shape of the dose curve; as a rule, active = well fitted inhibition curve with a large enough effect; inconclusive = small, poorly fitted or top-dose-only effect; inactive = flat fitted curve, though single readings scatter.
What follows are compounds tested on Zika virus NS2B-NS3 protease (assay: Primary screen GU AMC qHTS for Zika virus inhibitors (AID 1347154; also: nearly all actives have a fitted effect of over 70% in size)). Settings: Zika NS2B-NS3 unlinked protease, AMC fluorogenic substrate; series mostly up to 54.1 µM.
How it was run: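 Unlinked Zika NS2B hydrophilic domain–NS3 protease complex at 25 nM in 10 mM Tris-HCl pH 8.0, 0.01% Tween 20, with an AMC peptide substrate. Fluorescence change (340/450 nm) over 15 min at room temperature, normalized to controls, fitted to 4-parameter Hill.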

SMILES	Potency
CC(=NNC(=S)N1CCC1)c1ccccn1	inactive
C=C1C(=O)OC2C=C(C)CCC=C(C)CCC12 (stereo not given)	inactive
CC(C)C(C)C=CC(C)C1CCC2C3=CC=C4CC(O)CCC4(C)C3CCC21C (stereo not given)	inactive
O=C(O)c1ccc(-c2c[nH]c3ncc(-c4ccccc4)cc23)cc1C1CCCC1	inactive
CCN(CC)CCOc1ccc(C(=C(Cl)c2ccccc2)c2ccccc2)cc1	inactive
CCc1ccc(OCc2ccccc2C(=O)Nc2ccc3nc(C)cc(N)c3c2)cc1	inactive
COc1cc(O)c2c(c1)C(=O)c1cc(C)cc(O)c1C2=O	inactive
CCNc1cc(NC2CCC(O)CC2)nc(Nc2ccc3c(ccn3Cc3ccccc3)c2)n1 (stereo not given)	inactive
O=C(Nc1c(Cl)cncc1Cl)c1ccc(OC(F)F)c(OCC2CC2)c1	inactive
C[C@@H]1CCN(C(=O)CC#N)C[C@H]1N(C)c1ncnc2[nH]ccc12	inactive
CC[C@@]1(O)C[C@H](O[C@H]2C[C@H](N(C)C)[C@H](O[C@H]3C[C@H](O)[C@H](O[C@H]4CCC(=O)[C@H](C)O4)[C@H](C)O3)[C@H](C)O2)c2c(cc3c(c2O)C(=O)c2c(O)cccc2C3=O)[C@@H]1C(=O)OC	inactive
Oc1ccc(C2=Cc3ccc(O)cc3OC2)cc1	inactive
COC(=O)C1=CO[C@@H](O)[C@@H]2C(CO)=CC[C@@H]12	inactive
CO[C@H]1C(=O)[C@]2(C)[C@@H](OC)C[C@H]3OC[C@@]3(OC(C)=O)[C@H]2[C@H](OC(=O)c2ccccc2)[C@]2(O)C[C@H](OC(=O)[C@H](O)[C@@H](NC(=O)OC(C)(C)C)c3ccccc3)C(C)=C1C2(C)C	inactive
NS(=O)(=O)c1ccc(NC2=CC(=O)c3ccccc3C2=O)cc1	inactive
COc1cc(NC(=O)c2ccc(-c3ccc(Cl)cc3)o2)cc(OC)c1	inactive
CC(=O)N[C@@H](CS)C(=O)O	inactive
CCOC(=O)O[C@]1(C(=O)OCCl)CC[C@@H]2[C@H]3CCC4=CC(=O)C=C[C@]4(C)[C@@H]3[C@@H](O)C[C@@]21C	inactive
CCCCCCCCCCCC1=C(O)C(=O)C=C(O)C1=O	inactive
O=C(OCC#CCSc1nnc(-c2cccc3ccccc23)o1)c1cc2ccccc2s1	inactive
N#C[C@H]1C[C@H]2C[C@@H]2N1C(=O)[C@@H](N)C12CC3CC(CC(O)(C3)C1)C2	inactive
NC1=N[C@@]2(c3cc(NC(=O)c4ccc(F)cn4)ccc3F)COC[C@@H]2CS1	inactive
OC[C@@H](O)[C@H](O)[C@H](O)[C@@H](O)CO	inactive
C=C1C(=O)OC(CCCCCCCC)C1C(=O)O (stereo not given)	inactive
COc1ccc(-c2oc3c(CC=C(C)C)c(OC4O[C@H](CO)[C@@H](O)[C@H](O)[C@@H]4O)cc(O)c3c(=O)c2OC2O[C@@H](C)[C@H](O)[C@@H](O)[C@@H]2O)cc1 (stereo not given in full)	inactive
